Results taken from PubChem BioAssay AID2279 (Southern Research Specialized Biocontainment Screening …, 2010).
Potency and affinity values are given separately. Activity calls are given as the source filed them. How the calls were made is not given here.

test: HIV-1 Env-mediated cell fusion inhibitors, dose response, CCR5-tropic Env (AID 2279); details: CCR5-tropic HIV-1 Env, reporter read-out; series mostly up to 50 µM

outcome, inactive:
Cc1cc(/C=C2/C(=N)N3C(=NC2=O)SN=C3S(C)(=O)=O)c(C)n1-c1ccccc1, CCc1ccc(S(=O)(=O)/N=C2\C=C(NS(=O)(=O)c3ccccc3)C(=O)c3ccccc32)cc1, Cc1c(Cl)cccc1NS(=O)(=O)c1ccc2c(c1)C1C=CCC1C(c1ccc(C(=O)O)cc1)N2 (centres undefined), COC(=O)c1sc(-c2ccc(C(C)(C)C)cc2)cc1NC(=O)CSCC(=O)O, CN1C(=O)/C(=C/c2ccc(C(=O)Nc3ccc(O)cc3C(=O)O)cc2)SC1=S, COc1ccc(O)c(C(=O)c2cc(SCC(=O)O)c3nc4sc5c(c4c(=O)n3c2)CCCC5)c1, O=C(O)c1cc(NC(=O)c2ccc(Br)cc2)cc(NC(=O)c2ccc(Br)cc2)c1, O=C(O)c1ccc(-c2ccc(/C=c3/sc4nc5ccccc5n4c3=O)o2)cc1Cl, CCN1C(=O)/C(=C\c2ccc(-c3ccc([N+](=O)[O-])cc3OC)o2)SC1=Nc1cccc(C(=O)O)c1, COc1ccc(C(=O)Nc2ccc(/C(C)=N/NC(=O)c3ccncc3)cc2)cc1, Cc1c(CC(=O)O)c(=O)oc2c(C)c3occ(-c4ccc(Br)cc4)c3cc12, CCOc1cc(/C=N/NC(=O)c2ccc(-c3csc(Nc4ccc(C)cc4)n3)cc2)ccc1OCC(=O)O, N=C1/C(=C/c2ccc(-c3cccc(C(=O)O)c3)o2)C(=O)N=C2SC=C(c3ccccc3)N12, O=C(O)CN1C(=O)/C(=C\c2cc(Br)ccc2OCc2ccc(F)cc2)SC1=S, Cc1cccc(C)c1-n1cccc1/C=C1\SC(=S)N(c2cccc(C(=O)O)c2)C1=O, O=C(O)c1[nH]c2ccccc2c1C(c1c(F)cccc1Cl)c1c(C(=O)O)[nH]c2ccccc12, COc1ccc(NS(=O)(=O)c2ccc3c(c2)[C@H]2C=CC[C@H]2[C@@H](c2ccc(C(=O)O)cc2)N3)cc1, O=C(O)CN1C(=O)/C(=C\c2cccc(OCc3ccc(Cl)cc3)c2)SC1=S, O=C(Nc1ccc(C(=O)O)cc1)/C(=C\C=C\c1ccccc1)NC(=O)c1cccc(Br)c1, COc1cc(NS(=O)(=O)c2ccc(NC(=S)NC(=O)c3sc4ccccc4c3Cl)cc2)nc(OC)n1, CC(Oc1ccc(Cl)cc1Cl)C(=O)Nc1ccc(S(=O)(=O)Nc2cnc3ccccc3n2)cc1 (centres undefined), COc1ccc(NC(=O)c2c[nH]n3c(=O)cc(C4CCN(C(=O)OC(C)(C)C)CC4)nc23)cc1Cl, CC1=C(C(=O)OC(C)C)C(c2ccc(Cl)cc2)n2c(s/c(=C\c3ccc(OCC(=O)O)cc3)c2=O)=N1 (centres undefined), O=C(O)CN1C(=O)/C(=C\c2cc(Br)ccc2OCc2ccc(Cl)cc2Cl)SC1=S, CC(/C=C1\SC(=S)N(c2ccc(C(=O)O)cc2)C1=O)=C\c1ccccc1, O=C1NN(c2ccc(Cl)c(Cl)c2)C(=O)/C1=C/c1cccc(OC(=O)c2cccs2)c1, O=C(CCN1C(=O)/C(=C\c2ccccc2F)SC1=S)Nc1ccc(C(=O)O)c(O)c1, CCOc1ccc(C2C(C(=O)Nc3ccccc3)=C(C)N=c3s/c(=C/c4cccc(OCC(=O)O)c4)c(=O)n32)cc1 (centres undefined), O=C(O)c1ccccc1NS(=O)(=O)c1ccc(NNC(=S)Nc2ccc(OC(F)F)cc2)c([N+](=O)[O-])c1, CCOc1cc(/C=C2\C(=O)N(c3cccc(C(=O)O)c3)N=C2C(F)(F)F)ccc1OCC(=O)Nc1ccccc1OC, O=C(COc1ccc(Cl)cc1)Nc1cc(NC(=O)COc2ccc(Cl)cc2)cc(C(=O)O)c1, O=C(CCCN1C(=O)/C(=C/c2cccs2)SC1=S)Nc1ccc(O)c(C(=O)O)c1, CS(=O)(=O)C1=NSC2=NC(=O)/C(=C\c3cccn3-c3ccc(Cl)cc3)C(=N)N21, COc1cc(/C=C2/SC(=S)N(Cc3ccccc3)C2=O)ccc1OCC(=O)O
